CHX counter: Cycloheximide Counterscreen for Small Molecule Inhibitors of Shiga Toxin. cell reporter, cycloheximide protein synthesis inhibition counterscreen. 12% of 300,000 active. AID 2314, 2010. max response, %; in the data active means max response mostly above about 13%, no sharp cut-off; inactive means mostly below about 14%; further: read at 38.3 µM for the half of the compounds with a filed dose; 0% is about no effect
AMA1-RON2 inh: qHTS for Inhibitors of AMA1-RON; Towards Development of Antimalarial Drug Lead: Primary Screen. Plasmodium falciparum AMA1 (3D7) - RON2 peptide interaction. AlphaScreen AMA1-biotinylated RON2 peptide binding. Potency, µM (top dose mostly 58.2 µM), without a hit: at the top dose activity change, negative = inhibition, most hits filed as inhibitors. 0.2% of 360,000 active; active means well fitted inhibition curve with a large enough effect; inconclusive means small, poorly fitted or top-dose-only effect; inactive means no such curve, though single readings can be large or run the other way;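 further: potency means the concentration at half of the fitted maximal effect; 0% = vehicle wells and -100% = peptide control; nearly all actives have a fitted effect of over 45% in size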
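AMA1 (3D7) with his tag at 25 nM final met compounds first, then biotinylated RON2 peptide at 25 nM; detection used donor plus acceptor beads, 10 µg/mL apiece, read by AlphaScreen after 30 min at room temperature.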
Lassa entry inh: qHTS for Inhibitors of binding or entry into cells for Lassa Virus; Lassa virus pseudotype entry inhibition, cell reporter; Potency, µM (series often up to 37.9 µM), for the others: at the highest dose activity change, negative = inhibition, hits mostly inhibitors; 1.2% of 300,000 active; AID 540256, 2011; calls by dose curve; tested in HEK293 cells; further: potency means the concentration at half of the fitted maximal effect; on the % scale 0 is the no-effect control and ±100 the full control effect; nearly all actives have a fitted effect of over 50% in size
Shiga toxin inh: A qHTS for Small Molecule Inhibitors of Shiga Toxin | Vero cells, Shiga toxin protein synthesis inhibition reporter | inhibition, % at 38.7 µM | 9.2% of 290,000 active | AID 2315, 2010; in the data active means inhibition mostly above about 28%, no sharp cut-off; inactive means mostly below about 43%; further: 0% is about no effect
Marburg entry inh: qHTS for inhibitors of binding or entry into cells for Marburg Virus | Marburg virus pseudotyped entry inhibition, cell reporter | 1.8% of 300,000 active | Potency, µM (doses to about 37.8 µM), without a hit: top-dose activity change, negative = inhibition, usual class: inhibitors; calls by dose curve; tested in HEK293 cells; further: potency means the concentration at half of the fitted maximal effect; on the % scale 0 is the no-effect control and ±100 the full control effect
The depositor's hits bear a star; ? = inconclusive; nt = no result given; [ ] = another dose, or the depositor's remark. Many of the other results were omitted from the sample, so hits are more common in it than they were.

SMILES	CHX counter	AMA1-RON2 inh	Lassa entry inh	Shiga toxin inh	Marburg entry inh
CCCC(=O)NC(c1ccccc1Cl)c1ccc2cccnc2c1O (centres undefined)	1.4	47.0%	?	6.8	0.891µM*
Oc1ccc(/C=N/NC(=S)NCC2CCCO2)cc1 (centres undefined)	1.0	-2.6%	-20.8%	-6.2	-4.2%[46.1 µM]
Cc1oc(-c2cccc(Cl)c2)nc1CN(C)C1CCOC1 (centres undefined)	-3.4	4.6%	1.3%	-7.7	12.7%[46.1 µM]
COCCNC(=O)c1cc(-c2ccccc2OC)on1	17.4*	2.5%	nt	131.4	nt
COc1ccccc1OCCSc1nc2ccccc2n1CC(N)=O	-2.7	-4.9%	-15.1%	-13.2	15.1%
O=C(CSc1nnc(Cc2ccccc2)o1)N1CCOCC1	-2.4	-1.6%	-0.4%	9.7	-0.1%
c1ccc2nc(N3CCOCC3)cnc2c1	17.1*	4.2%	-1.4%	17.7	-1.3%
COc1ccc(-c2oc3ncn4nc(COc5cccc(C)c5C)nc4c3c2-c2ccc(OC)cc2)cc1	nt	nt	?	nt	8.5%[46.1 µM]
COC(=O)/C(=C1/Oc2ccc(C(C)(C)C)cc2S1)C(F)(F)F	50.1*	-2.4%	-1.0%	9.7	2.0%
O=C(Cn1[nH]c(=O)c2ccccc2c1=O)NC1CCCCCC1	16.7	13.6%	-2.1%	19.1	9.5%
Cc1nc2nc(SCC(=O)c3cccc([N+](=O)[O-])c3)[nH]c2cc1Br	31.4*	62.0%	28.3%	29.8*	3.4%
CCOC(=O)CCCNC(=O)CCNC(=O)c1ccc(OC(C)C)cc1	16.5*	5.6%	0.2%	54.4*	-0.7%
CCc1ccc(NC(=O)C2CCN(C(=O)[C@@H]3Cc4ccccc4CN3)CC2)cc1	34.3*	0.0%	?	59.7*	?
O=C(Cc1ccccc1Nc1c(Cl)cccc1Cl)OCO/N=[N+](\[O-])N1CCCC1	11.4	nt	nt	19.4	nt
COc1ccccc1NC(=O)C(=O)NCC1COc2ccccc2O1 (centres undefined)	23.4*	0.0%	15.9%	14.1	26.4%
CN(C)C(=O)C1Cc2ccccc2CN1S(=O)(=O)c1cccs1 (centres undefined)	-3.3	2.0%	-7.7%[46.1 µM]	10.2	-9.9%[46.1 µM]
COc1ncnc2c1ncn2CCCN[C@H](C)c1cccc2ccccc12	nt	-1.5%	nt	nt	nt
Cc1ccc(S(=O)(=O)OCCc2ccccc2)cc1	nt	nt	nt	nt	4.9%[14.2 µM]
COc1ccc(-c2c(C)nc3c(-c4ccsc4)cnn3c2N)cc1	33.3*	31.4%	nt	85.2*	nt
CC(C)(C)N(Cc1ccccc1)C(=O)COC(=O)c1ccccc1SCC(=O)N1CCCC1	nt	1.5%	?	nt	-17.8%[46.1 µM]
CC(C)NC(=O)C1CCN(Cc2cccc(OCc3ccccc3)c2)CC1	nt	0.0%	nt	nt	nt
Cc1nc(N)sc1N=Nc1ccccc1C(F)(F)F	44.7*	?	-5.3%[46.1 µM]	112.2*	?
O=C(N/C(=C\c1ccccc1)C(=O)N1CCCCC1)c1ccco1	-1.6	-20.2%	-11.3%[46.1 µM]	-8.7	-1.8%[46.1 µM]
COC(=O)Nc1nnc(-c2ccccc2Cl)s1	25.8*	-2.7%	?	65.1*	14.7%
O=C(CSc1nnnn1-c1ccc2c(c1)OCCO2)N1CCN(C(=O)c2ccco2)CC1	-2.5	-0.2%	-26.7%	14.6	16.6%[46.1 µM]
SMILES	CHX counter	AMA1-RON2 inh	Lassa entry inh	Shiga toxin inh	Marburg entry inh
C/C(=N/Oc1nc(C)cc(C)n1)c1ccccc1	19.2*	11.7%	1.9%	49.7	26.5%[46.1 µM]
O=C(Nc1nc2ccccc2s1)c1cccc(S(=O)(=O)N2CCc3ccccc32)c1	14.1*	53.5%	-2.6%	21.3	?
CCCOc1c(OC)cccc1C1CC(=O)Nc2cc3c(cc21)OCCO3 (centres undefined)	7.5	-8.0%	?	6.8	?
O=C(NCCc1cnn(-c2ccccc2)c1)c1cc(COc2c(F)cccc2F)on1	27.2*	9.5%	0.5%[46.1 µM]	67.6*	?
CNc1nc(NCC2CCCCC2)c2sccc2n1	nt	-22.2%	nt	nt	nt
O=C(NCc1ccc(Cl)cc1)c1n[nH]c([N+](=O)[O-])c1Cl	45.0*	-2.0%	nt	60.8*	nt
CC(C)c1ccc(NC(=O)C2CC(=O)Nc3nc4ccccc4n32)cc1 (centres undefined)	22.8*	0.9%	nt	18.4	nt
O=C(c1cc2ccccc2oc1=O)N(Cc1cccc(Cl)c1)C1CCS(=O)(=O)C1 (centres undefined)	nt	nt	-15.7%[46.1 µM]	nt	-2.6%[46.1 µM]
CC(C)c1nc2cc(C(=O)N(C)C3CCOCC3)ccc2o1	36.5*	-3.7%	7.3%	42.2*	5.9%
